From PubChem BioAssay
A selection: hits, their analogues and other compounds. The true share with any hit is near 7.2%.
MARV entry inh – blocks Marburg virus binding to or entry into cells; Marburg virus pseudotyped entry inhibition, cell reporter; Potency, µM (titrated, usually from 37.8 µM), for inactives: at the highest dose activity change, negative = inhibition, most hits filed as inhibitors; 1.8% of 300,000 active; AID 540276; calls by dose curve; tested in HEK293 cells
FMDV inh – foot and mouth disease virus antiviral activity; 1.2% of 410,000 active; Potency, µM (top dose mostly 57.9 µM), for inactives: at the highest dose activity change, negative = inhibition, usual class: inhibitors; AID 1159524; FMDV antiviral cell-based qHTS; calls by dose curve; tested in HEK293T cells; also: read-out not given here; nearly all actives have a fitted effect of over 45% in size
RE007 growth inh – less growth of the S. pombe RE007 Vpr strain | S. pombe RE007 Vpr strain, BacTiter-Glo ATP luminescence, 24 h | Potency, µM (top dose mostly 92.2 µM), for inactives: at the highest dose activity change, negative = less growth, usual class: inhibitors | 0.21% of 360,000 active; active = well fitted falling curve with a large enough effect; inconclusive = small, poorly fitted or top-dose-only effect; inactive = no such curve, though single readings can be large or run the other way; also: nearly all actives have a fitted effect of over 50% in size
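Fission yeast RE007 carrying one integrated HIV-1 vpr copy, seeded at OD 0.01 in PMG+AL medium with 23 nL pinned compound. Grown 24 h at 30 degrees; viability read by BacTiter-Glo luminescence after 5 min.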
Sm TGR block – S. mansoni TGR enzyme inhibition; purified TGR, DTNB reduction, TNB absorbance 405 nm; Potency, µM (series often up to 114 µM), for inactives: at the top dose activity change, negative = inhibition, hits mostly inhibitors; 3% of 360,000 active; AID 485364; also: nearly all actives have a fitted effect of over 60% in size
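Kinetic colorimetric format: TGR-catalysed, NADPH-driven DTNB reduction monitored via TNB absorbance. Enzyme dispensed at 20 nM; compound exposure 15 min at room temperature before reaction start.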
HCV inh – blocks hepatitis C virus. Huh7.5.1 HCVcc-Cre infection, luciferase reporter, 44 h. Potency, µM (titrated, usually from 41.8 µM), without a hit: top-dose activity change, negative = inhibition, hits mostly inhibitors. 3.4% of 340,000 active
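Whole-lifecycle infectious HCVcc-Cre system; cells 1,000/well, compound then virus (~0.5 moi) added 4 h after plating, 44 h culture. Luciferase read 15 sec following 15 min substrate incubation, room temp.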
LASV entry inh – blocks Lassa virus binding to or entry into cells; AID 540256; Lassa virus pseudotype entry inhibition, cell reporter; Potency, µM (doses to about 37.9 µM), without a hit: at the highest dose activity change, negative = inhibition, actives largely listed as inhibitors; 1.2% of 300,000 active; calls by dose curve; tested in HEK293 cells; also: nearly all actives have a fitted effect of over 50% in size
Numbers without * were called inactive; ? = inconclusive; · = no result given; [ ] = remark or other dose. Unless noted, calls follow the shape of the dose curve; as a rule, active = well fitted curve in the direction sought with a large enough effect; inconclusive = small, poorly fitted or top-dose-only effect, or another doubt; inactive = no such curve, though single readings can be large; an effect the other way counts as inactive or inconclusive. % is scaled to controls: 0 for no effect and ±100 for the full control effect; potency is read from the fitted curve at half-maximal effect.

SMILES	MARV entry inh	FMDV inh	RE007 growth inh	Sm TGR block	HCV inh	LASV entry inh
C#CCSc1nncn1C(=O)/C=C/c1ccccc1	1%	·	-12%	71µM*	12%	-26%
CCOC(=O)c1c(C)n(C)c2ccc(OCC(O)Cn3c(C)nc4ccccc43)cc12 (centres undefined)	?	18µM*	7%	0%	10µM*	?
COc1ccccc1-c1cc2nc(-c3ccccc3)cc(N3CCN(C(=O)c4ccoc4)CC3)n2n1	·	7.9µM*	-20%	·	·	·
Oc1ccccc1NCC(O)Cn1ccc2ccccc21 (centres undefined)	?	?	-24%	?	?	5%
COc1ccccc1/C=c1\sc2nc(-c3ccccc3OC)nn2c1=O	?	-14%	10%	7%	6%	21%
Cc1ccc(CNC(=O)Cn2cc(C(=O)c3ccc(Cl)cc3)c(=O)c3ccc(C)nc32)cc1	·	-16%	·	1%	·	-19%[46.1 µM]
CCN(CC)C(=O)c1ccc2c(c1)C1C(Cl)C(Sc3ccccc3[N+](=O)[O-])CC1C(C(=O)O)N2 (centres undefined)	·	-28%	-2%	3.2µM*	10%	·
CSc1nc(N)nc2c1ncn2CC(=O)Nc1ccc(C)c(C)c1	·	?	4%	·	3.5µM*	·
O=C(c1ccoc1)N1CCN(c2cc(-c3ccco3)nc3cc(-c4ccccc4)nn23)CC1	·	?	3%	·	·	·
Cc1ccc(NC(=S)N(CCCN2CCCC2)Cc2cccn2Cc2ccc(Cl)cc2)cc1Cl	8.9µM*	-22%	-9%	1%	0.56µM*	1.1µM*
Nc1c(C(=O)NCc2ccco2)c2nc3ccccc3nc2n1CCc1ccccc1	-37%	-5%	-8%	20µM*	?	?
CCCCCCCN1C/C=C\C(c2ccc(OC)cc2)N(Cc2ccc(F)cc2)C(=O)[C@H]1Cc1ccccc1 (some centres undefined)	·	-18%	-2%	-3%	4%	·
COc1ccccc1NC(=O)CSCC(=O)N1c2ccccc2CCc2ccccc21	?	-24%	5%	-10%	25µM*	-14%
O=c1c(-c2ccc(F)cc2)nc2cnc(Nc3ccccc3)nc2n1Cc1cccs1	·	-2%	·	·	·	·
CCCN1C(=O)/C(=C/c2ccc3c(c2)OCO3)NC1=S	·	-12%	-20%	-11%	13%	·
COc1ccccc1CNC(=O)CCn1c(=O)c2cccn2c2cccnc21	·	14%	·	-9%	·	10%[46.1 µM]
NC(=O)c1ccsc1NC(=O)COC(=O)/C=C/c1ccccc1[N+](=O)[O-]	?	32µM*	-6%	·	-5%	12%
CN(CC1COc2ccccc2O1)c1nc(-c2cccnc2)nc2ccccc12 (centres undefined)	2.6µM*	25µM*	-19%	3%	11µM*	?
COc1ccccc1C(CNC(=O)CNC(=O)c1cccc(Cl)c1)N1CCCC1 (centres undefined)	7.1µM*	-13%	2%	·	6%	3%
O=C(OCc1cn([C@@H]2C[C@H](c3ccccc3)N(CC3CCCCC3)C[C@@H]2O)nn1)c1ccccc1	·	·	·	·	·	-9%[46.1 µM]
CCCCCCn1c(=O)c(C(=O)Nc2nc(CC(=O)OCC)cs2)c(O)c2ccccc21	?	-8%	0%	4%	?	?
COc1ccc(Cl)cc1NC1=NCC(C)S1 (centres undefined)	22%	-3%	-1%	4%	11µM*	2%
CCCC(=O)Nc1ccc(-c2csc(NNC(C)=O)n2)cc1	5%[46.1 µM]	29%	18%	25µM*	?	-5%[46.1 µM]
Cc1cc(C(=O)NCC2CCC3(CCN(Cc4ccccc4C)CC3)O2)n(C)n1 (centres undefined)	·	-11%	·	·	·	·
CCCCCCCCCCOC(=O)Cn1c(COc2ccccc2C)[n+](C)c2ccccc21	25µM*	?	-10%	-9%	?	8.9µM*
SMILES	MARV entry inh	FMDV inh	RE007 growth inh	Sm TGR block	HCV inh	LASV entry inh
O=c1[nH]c(SCc2nc3ccccc3c(=O)n2-c2ccccc2C(F)(F)F)nc2ccccc12	4%	18µM*	6%	-13%	-1%	-22%
COc1ccc(C)cc1NC(=O)NCc1cccn1Cc1ccccc1	·	-16%	·	3%	·	22%[46.1 µM]
CN(C)C(=O)Oc1ccc2oc(=O)cc(-c3cc4ccccc4o3)c2c1	·	0%	-14%	-7%	11µM*	·
CCN(CC)CC(O)CN1CCCCc2nc(C)c(C)cc21 (centres undefined)	-8%[14.2 µM]	·	·	·	·	·
Cc1ccc(/C=c2\sc3nc(-c4ccco4)nn3c2=O)o1	-1%	0%	-23%	8.9µM*	-5%	6%
O=C(CC1Sc2ncnn2C1=O)Nc1ccccc1 (centres undefined)	7%	-3%	-15%	0.5µM*	·	51%[14.3 µM]
CCCCCc1nc2c(c(=O)c3ccccc3n2C)c(=O)n1C1CCCCCC1	?	32µM*	-7%	2%	?	16µM*
COc1ccc(/C=C2\SC(=O)N(CCNC(=O)Cc3coc4cc(C)ccc34)C2=O)cc1OC	?	40µM*	-21%	-16%	13µM*	-2%
CN(C)c1nc2cc3c(cc2cc1CN(CC1CCCO1)C(=O)/C=C/c1cccs1)OCO3 (centres undefined)	·	-18%	·	·	·	·
Cc1ccccc1Nc1cc(C(=O)NCc2cccs2)c2ccccc2n1	-14%[46.1 µM]	14%	·	4%	·	-17%[46.1 µM]
Cc1ccc(-c2nn3c(C)nnc3s2)cc1NC(=O)c1ccc(-c2cccc(Cl)c2)o1	9.2µM*	?	-8%	?	?	?
O=[N+]([O-])c1ccc(Nc2nc(N/N=C/c3cccc(F)c3)nc(N3CCCC3)n2)cc1	?	?	3%	4%	?	?
CCOc1ccc(NS(=O)(=O)c2cc(NC(=O)c3cccc(C)c3)ccc2Cl)cc1	?	41%	17%	6%	11µM*	16µM*
O=C(CCCN1C(=O)c2cccc3cccc(c23)C1=O)N1CCN(c2ccc(F)cc2)CC1	?	22µM*	3%	8%	11µM*	?
COc1ccc(CNc2nc(C)c([N+](=O)[O-])c(C)c2C#N)cc1	-7%	-26%	1%	45%	-4%	12%
O=C(CCN1CCOCC1)NNC(=O)/C(=C/c1ccccc1)NC(=O)c1ccccc1	?	-10%	14%	-1%	19%	11µM*
C=C1C(=O)O[C@@H]2C[C@@H](C)[C@H]3C=CC(=O)[C@]3(O)C[C@@H]12	·	?	2%	35µM*	15%	·
COc1ccc(C2C3C(=O)N(Cc4ccccc4)C(=O)C3ON2c2ccccc2)c(OC)c1OC (centres undefined)	?	-1%	1%	-19%	?	5.6µM*
Cc1ccc(NC(=O)c2ccc(C)cc2)cc1	·	-5%	1%	2%	-2%	·
Cc1ccccc1N1C(=O)C(Cl)=C(N2CCOCC2)C1=O	·	1%	8%	-6%	-3%	·
CN(CC(=O)Nc1ccc(S(=O)(=O)N2CCCC2)cc1)Cc1ccc(Cl)cc1Cl	?	0%	3%	-2%	?	?
